Assay results as given in PubChem BioAssay AID602396 (The Scripps Research Institute Molecular Screening Center, 2012).
In all, about 360,000 compounds went through this assay and about 460 (0.13%) were called active. This is one part of a sample in which actives are shown more often than they occur.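 The calls were made as follows: active = inhibition above the mean inhibition of all tested compounds plus 3 SD (cut at about 73% in these data); inactive = the rest.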

biological target: Nuclear receptor subfamily 5 group A member 2 (Homo sapiens) (UniProt O00482); assay: reduction of NR5A2-driven StAR reporter activity – cell-based, luminescence, HEK293T, StAR-luciferase reporter, primary screen (AID 602396); details: LRH-1 transfected, 24 h, at 3.6 µM, stronger effect = higher value;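 also: 0% = DMSO wells and 100% = reporter-only cells lacking LRH-1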
Sequence (O00482 whole entry, looked up): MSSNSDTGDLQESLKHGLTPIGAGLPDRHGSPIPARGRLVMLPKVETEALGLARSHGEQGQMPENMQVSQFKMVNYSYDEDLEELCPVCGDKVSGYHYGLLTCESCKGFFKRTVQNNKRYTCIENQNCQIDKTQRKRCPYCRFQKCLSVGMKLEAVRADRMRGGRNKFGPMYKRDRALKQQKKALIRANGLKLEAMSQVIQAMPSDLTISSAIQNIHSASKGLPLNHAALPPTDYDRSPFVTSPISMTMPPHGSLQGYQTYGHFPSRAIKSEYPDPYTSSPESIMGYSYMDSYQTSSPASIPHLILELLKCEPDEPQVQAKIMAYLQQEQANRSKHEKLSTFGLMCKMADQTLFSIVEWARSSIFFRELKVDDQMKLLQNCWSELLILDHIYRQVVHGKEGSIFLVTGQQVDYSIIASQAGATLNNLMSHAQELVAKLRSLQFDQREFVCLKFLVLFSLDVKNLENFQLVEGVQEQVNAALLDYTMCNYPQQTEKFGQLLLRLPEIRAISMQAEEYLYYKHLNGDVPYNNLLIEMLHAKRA

Structure (SMILES)	inhibition
NCCc1ccc(S(=O)(=O)F)cc1	12.1% (inactive)
COC1C(O)C(C)OC(OC2CCC3(C=O)C(CCC4C3CCC3(C)C(C5=CC(=O)OC5)CCC43O)C2)C1O (stereo not given)	104% (active)
CC(=O)N1CN2CN(C(C)=O)CC(C(=O)c3ccc(Br)cc3)(C2)C1	-11.4% (inactive)
CC1=CC(=Cc2sc3ccccc3[n+]2C)C=C(C)O1	80.7% (active)
Cc1cc(OCc2cc(C(=O)O)oc2C)c2c3c(c(=O)oc2c1)CCCC3	15.5% (inactive)
CC(C)n1c(=O)c(C=Nc2ccc(Br)cc2)c(O)n(Cc2ccco2)c1=O	5.59% (inactive)
O=C1C2(Cl)C3(Cl)C4(Cl)C(Cl)(Cl)C5(Cl)C3(Cl)C1(Cl)C5(Cl)C24Cl (stereo not given)	0.27% (inactive)
COc1ccc(NC(=O)N2Cc3ccccc3-n3nncc3C2)cc1	-12.7% (inactive)
CN(C)C(=O)Oc1ccc(NC(=O)N2CCOCC2)cc1	10.7% (inactive)
CCOc1ccc(-c2cc(C)[n+](CCN(CC)CC)c(-c3ccc(OCC)cc3)c2)cc1	86.7% (active)
CCCCCCCCCCCCn1ccc(=N)cc1	84.1% (active)
COc1ccc(C(=O)CC2C(=O)N(C)C(=O)N(C)C2=O)cc1	-5.13% (inactive)
CCC(C)n1c(O)c(/C=N/Nc2nc3c(c(=O)n(C)c(=O)n3C)n2C)c(=O)[nH]c1=S (stereo not given)	-7.02% (inactive)
CCC(C)(O)C(=O)OC1C(=O)OC2CC3C(C)=CC(=O)C(O)C3(C)C3C4(O)OCC23C1C(C)C4O (stereo not given)	98.4% (active)
CN(C)CC1CCCCC1=O (stereo not given)	15.8% (inactive)
Cc1ccc(-c2nc3ccccc3c(=O)n2-c2ccc(Br)cn2)cc1	-1.48% (inactive)
COc1ccccc1N=C1SCCCN1C	11.8% (inactive)
NCC(O)c1ccc(O)cc1 (stereo not given)	-5.8% (inactive)

Structure (SMILES)	inhibition
C[C@]12CC[C@H](O)C[C@H]1CC[C@@H]1C2CC[C@]2(C)[C@@H](C3=CC(=O)OC3)[C@@H](O)C[C@]12O (stereo not given in full)	88.6% (active)
Cc1ccc2c(c1)C1CN(C)CCC1N2C(=O)Cn1nnc(-c2ccccc2F)n1 (stereo not given)	-20.9% (inactive)
COC(=O)C1=C(c2ccccc2)C[C@@H]2CC[C@H]1N2C(=O)N1CCCCC1	8.33% (inactive)
CC(=O)OC1C2(CC3N4C(=O)C5(CO)SSC4(CC31O)C(=O)N5C)OC(C)C(C)(C)C2=O (stereo not given)	97.6% (active)
CCOC(=O)C(O)(c1ccc(NC(=O)c2ccco2)c(OC)c1)C(F)(F)F (stereo not given)	15% (inactive)
CCOC(=O)CNC(=O)N1Cc2cc(N3CCCCC3)ccc2-n2nncc2C1	6.84% (inactive)
CCN(N=Nc1nonc1OC)c1nonc1OC	3.32% (inactive)
CC1CCCN1CCC(C(N)=O)(c1ccccc1)c1ccccc1 (stereo not given)	-19.5% (inactive)
O=[N+]([O-])c1ccc(C2C3C(c4ccccc4)=NC4(CCCCC4)N32)cc1 (stereo not given)	22.7% (inactive)
COCCNC(=O)CN1C2CCC1CC(O)(c1cccnc1)C2 (stereo not given)	17.3% (inactive)
CN(C)C(=O)NC(O)C(Cl)(Cl)Cl (stereo not given)	-10.3% (inactive)
COC(=O)C1=C(c2ccc(F)cc2F)C[C@@H]2CC[C@H]1N2C(=O)NC1CC1	20.8% (inactive)
CN(C)c1ccc(/C=C2\CC3C4CC=C5CC(O)CCC5(C)C4CCC3(C)C2=O)cc1 (stereo not given)	10.7% (inactive)
COc1ccc(-c2nn(CCC#N)cc2C(=O)Nc2ccc(C(C)=O)cc2)cc1	17.1% (inactive)
CCNc1nc2[nH]c(=O)c3c(c2s1)OC(N)=C(C#N)C3c1cccs1 (stereo not given)	-2.41% (inactive)
Clc1cccc(Cl)c1Cl	2.81% (inactive)
CCOP(=S)(OCC)SCOC(=O)NCC(=O)OC	-13.1% (inactive)
